Experimental data reported in PubChem BioAssay (NCATS).
Records with an inconclusive call do not appear. Active and inactive are the calls of the source. Calls come from the whole dose curve; as a rule, active = well fitted curve in the direction sought with a large enough effect; inconclusive = small, poorly fitted or top-dose-only effect, or another doubt; inactive = no such curve, though single readings can be large; an effect the other way counts as inactive or inconclusive.

Key:
[1] = qHTS of pediatric cancer cell lines to identify multiple opportunities for drug repurposing: Primary screen for MG 63 (6-TG R) cells (AID 1347105); note: nearly all actives have a fitted effect of over 50% in size
Summary of the method: (§1)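 Plated cells (500-1,000 per well, growth media) were allowed to settle for 5 hours, treated with compound dilutions for 48 hours, then lysed with CellTiter-Glo for 15 min at room temperature before luminescence reading.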

[2] = qHTS of pediatric cancer cell lines to identify multiple opportunities for drug repurposing: Primary screen for Rh30 cells (AID 1347107); note: nearly all actives have a fitted effect of over 75% in size
Summary of the method: (§2)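 Cells (500-1,000/well) rested 5 h, then received compounds for 48 h; metabolically active cells were measured by CellTiter-Glo luminescence. Final concentrations spanned up to 46 µM (MIPE, 11-point) or 0.59 nM-46 µM (NPC, 8-point) in primary screens, 11-point in follow-ups.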

[3] = qHTS of pediatric cancer cell lines to identify multiple opportunities for drug repurposing: Primary screen for Rh41 cells (AID 1347108); note: nearly all actives have a fitted effect of over 70% in size
Summary of the method: as §1

[4] = qHTS of pediatric cancer cell lines to identify multiple opportunities for drug repurposing: Confirmatory screen for NB1643 cells (AID 1347109); note: nearly all actives have a fitted effect of over 45% in size
Summary of the method: as §2

[5] = qHTS of pediatric cancer cell lines to identify multiple opportunities for drug repurposing: Confirmatory screen for A673 cells (AID 1347110);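 note: cells exposed to compound for 48 h before the viability read; nearly all actives have a fitted effect of over 65% in size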
Summary of the method: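 Viability was read as ATP luminescence (CellTiter-Glo) after 48 h of compound exposure at 37 C in A673 cells seeded at 500-1,000/well. Titrations reached 46 uM final, with 11 points in the confirmatory screen. Concentration-response curves were fitted directly.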

[6] = qHTS of pediatric cancer cell lines to identify multiple opportunities for drug repurposing: Confirmatory screen for SK-N-MC cells (AID 1347111);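 note: cells exposed to compound for 48 h before the readout; nearly all actives have a fitted effect of over 70% in size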
Summary of the method: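 Seed 500-1,000 cells/well; rest 5 h at 37 degrees C. Pin-transfer compounds, 11-point titration. Incubate 48 h. Add CellTiter-Glo, 15 min RT, read luminescence.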

[7] = qHTS of pediatric cancer cell lines to identify multiple opportunities for drug repurposing: Confirmatory screen for BT-12 cells (AID 1347112); note: nearly all actives have a fitted effect of over 55% in size
Summary of the method: as §2

[8] = qHTS of pediatric cancer cell lines to identify multiple opportunities for drug repurposing: Confirmatory screen for LAN-5 cells (AID 1347113); note: nearly all actives have a fitted effect of over 65% in size
Summary of the method: as §2

[9] = qHTS of pediatric cancer cell lines to identify multiple opportunities for drug repurposing: Confirmatory screen for DAOY cells (AID 1347114); note: nearly all actives have a fitted effect of over 65% in size
Summary of the method: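 Viability measured as metabolically active cells via CellTiter-Glo luminescence following 48 hours of compound exposure, 11-point dilutions in confirmatory testing. 500-1,000 cells/well plated 5 hours before dosing; controls were DMSO and 2.3 µM bortezomib.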

[10] = qHTS of pediatric cancer cell lines to identify multiple opportunities for drug repurposing: Primary screen for control Hh wild type fibroblast cells (AID 1347106); note: nearly all actives have a fitted effect of over 55% in size
Summary of the method: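 Viability after 48 h compound treatment at 37C, 500-1,000 cells/well, read as ATP luminescence with CellTiter-Glo. Primary screens used 11-point (MIPE, 0.78 nM-46 µM) or 8-point (NPC, 0.59 nM-46 µM) final concentrations; follow-up screens used 11-point dilutions.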

Measured: Potency
Potency is the fitted concentration of half-maximal effect.

Cc1cc(Nc2cc(CN3CCOCC3)c3nc(C)c(Cc4ccc(Cl)cc4F)n3n2)n[nH]1
active: [1] 14.8 µM | [2] 14.8 µM | [3] 14.8 µM

Cn1cncc1[C@@](N)(c1ccc(Cl)cc1)c1ccc2c(c1)c(-c1cccc(Cl)c1)cc(=O)n2C
active: [1] 23.5 µM | [3] 14.8 µM

C#Cc1cccc(Nc2ncnc3cc(OC)c(OCCCCCCC(=O)NO)cc23)c1
active: [1] 0.118 µM | [2] 11.8 µM | [3] 0.372 µM | [4] 0.955 µM | [5] 2.4 µM | [6] 603 nM | [7] 5.37 µM | [8] 0.676 µM | [9] 2.14 µM

CC[C@@H]1C(=O)N(C)c2cnc(Nc3ccc(C(=O)NC4CCC(N5CCN(CC6CC6)CC5)CC4)cc3OC)nc2N1C(C)C (some centres undefined)
active: [1] 11.8 µM | [2] 16.6 µM | [3] 2.35 µM
inactive: [4] | [7] | [8] | [9]

N#CCNC(=O)c1ccc(-c2ccnc(Nc3ccc(N4CCOCC4)cc3)n2)cc1
active: [1] 18.7 µM | [3] 18.7 µM

Cc1cc(Nc2cc(NC(=O)c3c(Cl)cccc3Cl)ccn2)nc(N)n1
inactive: [2]
active: [1] 11.8 µM | [4] 5.85 µM | [5] 0.603 µM | [6] 657 nM | [7] 1.31 µM | [8] 9.27 µM

CC=CC1=C(C(=O)O)N2C(=O)[C@H](NC(=O)[C@H](N)c3ccc(O)cc3)[C@@H]2SC1
inactive: [1] | [10] | [3] | [4] | [7] | [8] | [9]

COc1cc(OC2CCN(C)CC2)ccc1Nc1ncc2c(n1)n(C1CCCC1)c(=O)n2C
active: [1] 23.5 µM | [2] 20.9 µM | [3] 18.7 µM

CN[C@H]1CCc2cc(OC)c(OC)c(OC)c2-c2ccc(OC)c(=O)cc21
inactive: [1] | [2]
active: [5] 0.104 µM | [7] 0.147 µM | [9] 0.0465 µM

COc1cccc(Nc2c(C(N)=O)cnc3c(C)cc(S(=O)(=O)c4cccc(C(=O)N(C)C)c4)cc23)c1
inactive: [1] | [10] | [3] | [4] | [5] | [7] | [8] | [9]

COc1cc(Nc2ncc(F)c(Nc3ccc4c(n3)N(COP(=O)(O)O)C(=O)C(C)(C)O4)n2)cc(OC)c1OC
active: [1] 0.935 µM | [3] 3.72 µM | [4] 5.85 µM | [5] 7.37 µM | [6] 11700 nM | [8] 10.4 µM | [9] 3.69 µM
inactive: [10]

COc1ccc(C(=O)CC2(O)C(=O)Nc3c(Cl)ccc(Cl)c32)cc1 (centres undefined)
active: [1] 3.72 µM | [3] 3.72 µM

Cc1cc(Nc2ncnc3ccc(-c4ccc(CNCCS(C)(=O)=O)o4)cc23)ccc1Oc1ccn2ncnc2c1
active: [1] 18.7 µM | [3] 11.8 µM | [6] 20800 nM | [8] 20.8 µM
inactive: [10] | [7]

O=C(NCCCNc1nc(Nc2cccc(NC(=O)N3CCCC3)c2)ncc1I)c1cccs1
active: [1] 3.72 µM | [3] 18.7 µM

COc1cc(C(=O)N2CCC(N3CCN(C)CC3)CC2)ccc1Nc1ncc2c(n1)N(C)c1ccccc1C(=O)N2C
active: [1] 9.35 µM | [3] 9.35 µM

Cc1nc(Nc2n[nH]c3c2CN(C(=O)N[C@H](CN(C)C)c2ccccc2)C3(C)C)c2sccc2n1
active: [1] 9.35 µM | [10] 14.8 µM | [3] 6.62 µM | [5] 13.1 µM | [7] 13.1 µM
inactive: [9]

CC1(C)O[C@@H]2C[C@@H]3[C@H]4C[C@@H](F)C5=CC(=O)C=C[C@]5(C)[C@@]4(F)[C@@H](O)C[C@]3(C)[C@]2(C(=O)CO)O1
active: [5] 0.0928 µM | [6] 293 nM | [7] 0.0737 µM | [9] 0.737 µM
inactive: [1] | [10]

CN(C)CC=CC(=O)Nc1cc2c(Nc3ccc(F)c(Cl)c3)ncnc2cc1O[C@H]1CCOC1
active: [1] 14.8 µM | [3] 7.43 µM

Cn1cc(-c2[nH]c3cc(NC(=O)[C@H](N)C4CCCCC4)cc4c3c2C=NNC4=O)cn1
inactive: [10]

CCN1CCN(CC(=O)Nc2ccc(-c3cccc4c(=O)cc(N5CCOCC5)oc34)c3sc4ccccc4c23)CC1
inactive: [10]
active: [2] 10.5 µM | [3] 1.66 µM

COc1cc(C)c(Sc2cnc(NC(=O)c3ccc(CNC(C)C(C)C)cc3)s2)cc1C(=O)N1CCN(C(C)=O)CC1 (centres undefined)
active: [2] 8.33 µM | [3] 2.64 µM
inactive: [10]
